According to PubChem BioAssay (EPA / NIEHS):
The source made the active and inactive calls. Rule for the calls: active = hit-call score of the fitted dose curve at least 0.9, where 1 is the maximum; inactive = score below 0.9.

Experiment: Tanguay_ZF_120hpf_ANY: Oregon State University Tanguay Lab 120 Hour Post-fertilization zebrafish Assay for Any Mortality and Malformation (AID 2284404)
Method: Tanguay_ZF_120hpf is a whole embryo, multiplexed endpoint assay using zebrafish larvae exposed for 120 hours post fertilization on a 96-well plate.Tanguay_ZF_120hpf_ANY is one of one assay component(s) measured or calculated from the Tanguay_ZF_120hpf assay. It is designed to make measurements of developmental malformations and mortality as detected with brightfield microscopy and combines scoring from 13 other assay components measuring more specific morphologies.Data from the assay component Tanguay_ZF_120hpf_ANY was analyzed into 1 assay endpoints. This assay endpoint, Tanguay_ZF_120hpf_ANY, was analyzed in the positive analysis fitting direction relative to DMSO as the negative control and baseline of activity. Using a type of morphology reporter, gain-of-signal activity can be used to understand changes in developmentals as they relate to the whole embryo. To generalize the intended target to other relatable targets, this assay endpoint is annotated to the zebrafish development intended target family, where the subfamily is embryonic morphogenesis and mortality.
Zebrafish husbandry: Tropical 5D wild-type adult zebrafish were housed in at an approximate density of 1000 per 100 gallon tank at the Sinnhuber Aquatic Research Laboratory, Oregon State University, Corvallis, OR. Each tank was kept at standard laboratory conditions of 28C on a 14-h light/10-h dark photoperiod in fish water consisting of reverse osmosis water supplemented with a commercially available salt (Instant Ocean). Spawning funnels were placed into the tanks the night prior, and embryos were collected and staged. To increase bioavailability, the chorion was enzymatically removed using pronase (63.6mg/ml, >/= 3.5U/mg, Sigma-Aldrich: P5147) at 4 hours post fertilization (hpf) using a custom automated dechorionator.Chemical exposures: Six hpf dechorionated embryos were placed 1 embryo per well in a 96-well plate prefilled with 90 ul of EM using automated embryo placement systems (AEPS). Ten microliters of each row of dilution plate 2 was added to 2 exposure plates. The final DMSO concentration used was 0.64% (vol/vol). Thirty-two embryos were also exposed to 5uM trimethyltin chloride (positive control). Plates were sealed to prevent evaporation and foil covered to reduce light exposure and kept in a 28C incubator. Embryos were statically exposed until 120 hpf. At 24 hpf, embryos were assessed for photomotor response using a custom photomotor response analysis tool (PRAT) and for developmental toxicity endpoints (MO24: mortality at 24 hpf, DP: developmental progression, SM: spontaneous movement, and NC: notochord distortion). At 120 hpf, locomotor activity was measured using Viewpoint Zebralab and assessed for 13 endpoints. Zebrafish acquisition and analysis program (ZAAP), a custom program designed to inventory, acquire, and manage zebrafish data, was used to collect developmental endpoints as either present or absent (i.e., binary responses were recorded). If mortality occurred for an embryo (at either 24 or 120 hpf), the non-mortality endpoints were not measured.

Compound	outcome	AC50
FC(F)C(F)(F)COCC1CO1 (stereo not given)	inactive	
FC(F)=C(F)C(F)(F)C(F)(F)C(F)(F)C(F)(F)C(F)(F)C(F)(F)F	inactive	
OCCC(F)(F)C(F)(F)C(F)(F)C(F)(F)F	inactive	
OC(O)(C(F)C(O)(O)C(F)(F)F)C(F)(F)F		40.5 µM (active)
FC(F)(F)C(F)(F)C(F)(F)C(F)(F)C(F)(F)C(F)(F)I	inactive	
NCC(F)(F)C(F)(F)C(F)(F)C(F)(F)F	inactive	
FC(F)(F)COC(OCC(F)(F)F)OCC(F)(F)F	inactive	
C[Si](C)(C)C(F)(F)C(F)(F)C(F)(F)F	inactive	
O=S(=O)(O)CCC(F)(F)C(F)(F)C(F)(F)C(F)(F)C(F)(F)C(F)(F)F	inactive	
O=C(Cl)C(F)(F)C(F)(F)C(F)(F)C(=O)Cl		57.6 µM (active)
